Pf growth 48h: Primary qHTS for delayed death inhibitors of the malarial parasite plastid, 48 hour incubation. P. falciparum luciferase growth in erythrocytes, 48 h. Potency, µM (series often up to 28.7 µM), actives largely listed as inhibitors. 310,000 tested, 5.9% active
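Luciferase-expressing P. falciparum in infected erythrocytes (2% hematocrit, 0.1% parasitemia final) in RPMI 1640/0.5% Albumax were exposed to compound for 48 hours at 37 C, 5% CO2; growth read as luminescence.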
AMA1 RON2 block: qHTS for Inhibitors of AMA1-RON; Towards Development of Antimalarial Drug Lead: Primary Screen; Plasmodium falciparum AMA1 (3D7) - RON2 peptide interaction; AlphaScreen AMA1-biotinylated RON2 peptide binding; Potency, µM (series often up to 58.2 µM), most hits filed as inhibitors; 360,000 tested, 0.2% active; AID 720542, 2013; further: nearly all actives have a fitted effect of over 45% in size
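AMA1 (3D7) with his tag at 25 nM final met compounds first, then biotinylated RON2 peptide at 25 nM; detection used donor plus acceptor beads, 10 µg/mL apiece, read by AlphaScreen after 30 min at room temperature.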
HCV inh: qHTS Assay for Inhibitors of Hepatitis C Virus (HCV); Huh7.5.1 HCVcc-Cre infection, luciferase reporter, 44 h; Potency, µM (highest dose often 41.8 µM), hits mostly inhibitors; 340,000 tested, 3.4% active; AID 651820, 2012
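Cells seeded at 1,000/well and cultured 4 h, then compounds added followed by HCVcc-Cre virus (~0.5 moi). After 44 h further culture, luciferase substrate was added, plates held 15 min at room temperature, and luminescence read for 15 sec.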
NS1 function inh: qHTS Assay for Inhibitors of Influenza NS1 Protein Function | 270,000 tested, 0.4% active | Potency, µM (top dose mostly 46.1 µM) | AID 2326, 2010; calls by dose curve; further: actives are rising curves; nearly all actives have a fitted effect of over 50% in size
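OD600 was taken as the measure of yeast growth restored by compound in an NS1-expressing S. cerevisiae strain. Cells had been washed out of glucose medium and diluted 1:100 into galactose -URA medium, pH 6.0.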
Pf growth 96h: Primary qHTS for delayed death inhibitors of the malarial parasite plastid, 96 hour incubation | 320,000 tested, 6.9% active | AID 504834, 2011 | P. falciparum luciferase reporter growth, 96 h | Potency, µM (top dose mostly 28.7 µM), most hits filed as inhibitors
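Two parasite generations (96 h, 37 C, 5% CO2) of compound exposure in infected erythrocytes (0.05% parasitemia, 2% hematocrit). Luciferase-reporter P. falciparum; decreased luminescence indicates inhibited growth, aimed at apicoplast-acting delayed death.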
SARS PLpro yeast: qHTS of Yeast-based Assay for SARS-CoV PLP. 330,000 tested, 0.19% active. AID 485353, 2010. Potency, µM (highest dose often 32.9 µM), actives largely listed as activators. S. cerevisiae expressing SARS-CoV PLpro, growth rescue; calls by dose curve; further: nearly all actives have a fitted effect of over 55% in size
Hits are given with their value; - = inactive; ? = inconclusive; . = not tested or not shown; [ ] = another dose, or the depositor's remark. The list is not random: actives were taken first. Their share in the collection is about 12%. Unless noted, the call rests on the fitted dose curve; in most records, active means well fitted curve in the direction sought with a large enough effect; inconclusive means small, poorly fitted or top-dose-only effect, or another doubt; inactive means no such curve, though single readings can be large; an effect the other way counts as inactive or inconclusive.

SMILES	Pf growth 48h	AMA1 RON2 block	HCV inh	NS1 function inh	Pf growth 96h	SARS PLpro yeast
O=C(c1ccccc1)N(Cc1cccs1)C1CCS(=O)(=O)C1 (configuration not stated)	-	-	-	-	0.37µM	-
O=C(NCC1(c2ccccc2)CCCC1)C1(c2ccccc2)CCCC1	?	-	?	-	2.6µM	-
COc1ccccc1NS(=O)(=O)c1cccc(C(=O)NCC(c2ccco2)N2CCCCC2)c1 (configuration not stated)	5.2µM	-	?	.	?	-
CCOC(CNC(=O)c1cc2c(=O)n(CC)c3ccccc3c2s1)OCC	-[0.00184 µM]	-	?	-	-	-
Nn1c(SCC(=O)Nc2ccc(F)c(F)c2)nnc1C1CCCCC1	-	-	-	-	11.7µM	-
Cc1ccc(C(CNS(=O)(=O)c2cc(F)ccc2F)N2CCN(C)CC2)cc1 (configuration not stated)	?	-	?	.	-	-
CCOc1ccc(C(=O)Nc2ccc3[nH]ncc3c2)cc1	-	-	-	-	11.7µM	-
CCOc1ccccc1NC(=S)NC(=O)C1CC1	5.2µM	-	-	-	?	-
CCC1CCc2sc(C(=O)NCC(c3ccc(OC)cc3)N3CCCC3)cc2C1 (configuration not stated)	12µM	-	10µM	.	?	-
Cc1cc(S(=O)(=O)Nc2ccc(C(=O)NCC(c3ccccc3)N(C)C)cc2)ccc1F (configuration not stated)	-	-	-	-	10µM	-
CCc1nc2c(OCCOc3ccc(F)cc3)cccn2c1N(C)C(=O)CC(C)C	.	-	.	.	.	.
N#Cc1nc(N2CCCC2)nc(N2CCCC2)n1	-	-	7.1µM	-	-	-
CC(C)NC(=O)CN1CCN(C(=O)c2ccc3oc(CCCc4ccccc4)nc3c2)CC1	-	-	.	-	-	-
Cc1c(CCOC(=O)C23CC4CC(CC(C)(C4)C2)C3)sc[n+]1Cc1ccccc1	3.3µM	-	-	-	12µM	-
O=C(c1ccc(NC2=NC3CS(=O)(=O)CC3S2)cc1)N(CCO)Cc1ccccc1 (configuration not stated)	-	-	-	-	-	?
COc1ccccc1NS(=O)(=O)c1ccc(C(=O)NCC(c2ccco2)N2CCCCC2)cc1 (configuration not stated)	.	-	-	.	.	.
O=C(COC(=O)c1ccc2ccccc2n1)Nc1cccc(S(=O)(=O)NC2=NCCCCC2)c1	-	-	-	.	-	-
NC(=O)CC(NC(=O)Cc1cccc2ccccc12)c1ccc(NC2CCCC2)c([N+](=O)[O-])c1 (configuration not stated)	.	-	-	.	.	.
CCc1nc2ccc(C(=O)NCc3ccc4c(c3)OCO4)cn2c1N(CC)Cc1cccc(Br)c1	.	-	.	.	.	.
COc1ccc(CCNC(=O)Cn2ccc3c(OC)cccc3c2=O)cc1OC	-	-	-	-	-	-
COc1cc(C(=O)O/N=C2\C=CC(=O)C=C2C)cc(OC)c1OC	-	-	-	-	-	-
COc1ccc(-c2noc(CCC(=O)NCCc3ccccc3)n2)cc1	-[0.00184 µM]	-	-	-	-	-
CCOC(=O)C1(CCc2ccccc2)CCN(C(=O)C2=C(C)OCCO2)CC1	-	-	-	-	?	-
Cc1ccc2c(c1)c(/C=C/c1cc[n+](C)cc1)c(C)n2C	0.93µM	-	10µM	-	0.47µM	-
Cc1ccc(CNC(=O)c2ccc(N3CCC4(CC3)CC(c3ccccc3)=NO4)c(NC(=O)c3ccc(Cl)c([N+](=O)[O-])c3)c2)cc1	?	-	11µM	.	?	-
COc1cc(OC)cc(C(=O)Nc2ccc3c(c2)CCCN3C(=O)c2cccs2)c1	?	-	14µM	-	?	-
O=C1NC(=O)/C(=C\c2ccc(Cl)cc2Cl)N1	.	-	-	.	.	.
CCCOc1nc(C)cc(COC)c1C(N)=O	-	-	-	.	-	-
Cc1onc(-c2ccccc2)c1C(=O)OCC(=O)NC(C)c1ccc(Cl)cc1 (configuration not stated)	15µM	-	?	.	?	-
COc1cccc(C(=O)Nc2cc(C(=O)NCc3ccc(C)cc3)ccc2N2CCC3(CC2)CC(c2cccc(Br)c2)=NO3)c1	10µM	-	-	.	-	-

From PubChem
